An excerpt weighted towards active compounds, which were near 3.8% of everything screened.
tim10-1 inh: growth inhibitors of tim10-1 mutant yeast. S. cerevisiae tim10-1 ts strain growth, BacTiter-Glo, 24 h. inhibition, % at 20 µM. 2.2% of 330,000 active. AID 463190;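 active means inhibition of at least 40%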;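 further: mutant grown at 25 °C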
NALP3 yeast inh: inhibitors of NALP3 inflammasome in yeast. inhibition, % at 10 µM. 0.39% of 330,000 active. AID 2825. Yeast reconstituted NLRP3/ASC/caspase-1, beta-gal luminescence, 24 h;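 active means inhibition of 50% or more; inactive means inhibition below 50%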
CR mimetic SO: caloric restriction mimetics inhibiting age-related superoxide in yeast; S. cerevisiae aged cells, superoxide DHE fluorescence; stronger effect = lower value; superoxide response (% of plate mean), % at 10 µM; 0.18% of 330,000 active;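 active means superoxide response under a set limit, about three screen SD below normal, cut at about 65% in these data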;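 further: yeast aged for seven days with compound at 30 °C before DHE staining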
TIM10 inh: TIM10 yeast growth inhibition; S. cerevisiae TIM10 strain growth, BacTiter-Glo luminescence, 24 h; inhibition, % at 10 µM; 1.4% of 330,000 active;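 active means inhibition of 40% or more at the single tested concentration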;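 further: wild-type TIM10 isogenic control strain grown at permissive 25 °C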
tim23-1 inh: growth inhibitors of tim23-1 mutant yeast; S. cerevisiae tim23-1 growth, BacTiter-Glo luminescence, 24 h; inhibition, % at 20 µM; 1.3% of 330,000 active;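 active means growth inhibition of the mutant yeast at or above 50%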;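 further: temperature-sensitive mutant grown at 25 °C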
tim10-1 conf: confirmation of tim10-1 mutant yeast growth inhibitors; shares compounds with tim10-1 inh; S. cerevisiae tim10-1 ts strain growth, BacTiter-Glo, 24 h; inhibition, % at 20 µM; 56% of 7,400 active; AID 463213;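 active means inhibition of yeast growth at or above a set limit in either of two repeat tests at 20 µM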;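 further: tim10-1 mutant grown at permissive 25 °C to find synthetic lethal compounds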
Each line names hits and unclear results; the compound was inactive in the other large screens (follow-up assays come after a bar, where shown).

CC(OC(=O)CCCN=C1NS(=O)(=O)c2ccccc21)C(=O)Nc1ccc(F)cc1Cl (stereo unspecified)	none
NC(=O)NOCc1ccc(Cl)cc1Cl	none
CS(=O)(=O)N(CCc1ccccc1)CC(=O)NCc1ccco1	none
COc1cccc(C(=O)O/N=C(\N)c2ccccn2)c1	tim10-1 inh 40.2 | tim10-1 conf 45.6
Cc1cc(C)c2sc(NC(=O)CN3C(=O)CCC3=O)nc2c1	none
Cc1ccc(CNC(=O)c2cc(=O)c3ccc(C)cc3o2)cc1	none
COc1ccc(N2CCN(CCCNC(=O)C(=O)c3c(C)n(C)c4ccccc34)CC2)cc1	none
Cc1ccc(S(=O)(=O)NNC(=O)c2snnc2C)cc1	none
Cc1cc(NC(=O)c2c(F)cccc2Cl)n(-c2nc3ccccc3[nH]2)n1	tim10-1 inh 40 | tim10-1 conf inactive
CCOP(=O)(OCC)/C(C#N)=C/c1ccc(-c2ccc(F)cc2F)o1	tim10-1 inh 47 | tim10-1 conf 32
Cn1c(=O)[nH]c(=O)c2c1nc(N1CCCCCC1)n2CCCSc1nnnn1-c1ccccc1	tim10-1 inh 41.2 | tim10-1 conf inactive
O=C(OCCOc1cccc(Cl)c1)C1CCN(S(=O)(=O)c2ccccc2)CC1	tim10-1 inh 44.3 | tim10-1 conf inactive
CCOC(=O)c1c(-c2ccccc2)nc2c(C)cccn12	none
Cc1cnccc1CN(C)Cc1cn(C)nc1-c1ccc(Oc2ccccc2)cc1	tim10-1 inh 40.4 | tim10-1 conf inactive
O=C(Nc1ccccn1)c1csc2c1CCCC2	tim10-1 inh 44 | tim10-1 conf inactive
COc1cccc(Nc2ncccc2C(=O)Nc2ccccc2)c1	tim10-1 inh 53 | tim10-1 conf 38
COc1ccc(C(=O)Nc2ccccc2N2CCOCC2)cc1Br	tim10-1 inh 40 | tim10-1 conf inactive
COc1ccc(C(=O)Oc2cc(N)n(S(=O)(=O)c3ccccc3)n2)cc1	tim10-1 inh 40 | tim10-1 conf inactive
Fc1ccc(Oc2nc(-c3ccccc3)nnc2C(F)(F)F)cc1	tim10-1 inh 50.2 | tim10-1 conf inactive
COc1ccc(CN2CCC(=O)N([C@H](CO)CC(C)C)CC2)cc1	none
CC(C)NC(=O)NC(=O)COc1ccc(Br)cc1Br	tim10-1 inh 44.7 | tim10-1 conf inactive
O=C(C1=NN[C@@H]2C(=O)N(Cc3ccccc3)C(=O)[C@H]12)c1ccc([N+](=O)[O-])cc1	none
O=C1/C(=C\c2ccc([N+](=O)[O-])cc2)CCc2ccccc21	tim10-1 inh 47 | tim10-1 conf 36
CC(c1ccco1)N(C(=O)c1ccccc1NS(=O)(=O)c1cccc([N+](=O)[O-])c1)c1ccccn1 (stereo unspecified)	tim10-1 inh 42 | tim10-1 conf 34
O=c1c2c([N+](=O)[O-])cc([N+](=O)[O-])cc2sn1Cc1ccccc1	none
CC(C)(C)c1ccc(C2(C)NC(=O)N(CC(=O)NC3CCS(=O)(=O)C3)C2=O)cc1 (stereo unspecified)	none (no result: CR mimetic SO)
O=C(COc1ccc(S(=O)(=O)N2CCOCC2)cc1)NCc1ccccn1	none
CCc1nc(N2CCCCC2C)c2oc3ccccc3c2n1 (stereo unspecified)	tim10-1 inh 48.1 | tim10-1 conf inactive
CCn1c(-c2cc(Br)cc(OC)c2O)nc2cc(S(=O)(=O)N(C)C)ccc21	tim10-1 inh 42.6 | tim10-1 conf inactive
Cc1cccc(-c2oc3ccccc3c2C#CCCCCO)c1	none
N#Cc1nc(-c2ccccc2Cl)oc1NCc1ccco1	tim10-1 inh 40 | tim10-1 conf inactive
O=c1c(Cl)c(N2CCN(c3ccccc3)CC2)cnn1C12CC3CC(CC(C3)C1)C2	none
CN(C)c1ccc(/C=C/C(=O)c2c(O)c3ccccc3oc2=O)cc1	none
C=CCC1(CC=C)CCCN1C(=O)c1cc(COc2cccc(OC)c2)on1	none
N/C(=N\OC(=O)Cc1ccccc1)c1cccc(Br)c1	none
CN(C)CCCN(C(=O)c1cc(-c2cccs2)nc2ccccc12)c1nc2c(F)cccc2s1	none
COC(=O)N/N=C/c1ccc([N+](=O)[O-])o1	none
COc1cc(/C=N/O)ccc1Oc1ccc([N+](=O)[O-])cc1[N+](=O)[O-]	tim10-1 inh 44 | tim10-1 conf 38
S=C(Nc1ccc2nsnc2c1)N1CCCC1	tim10-1 inh 40.6 | tim10-1 conf inactive
COc1ccc(CC(=O)OCC(=O)Nc2cccc(C(C)=O)c2)cc1OC	none (no result: CR mimetic SO)
COc1cc2ccccc2cc1C(=O)N(CCN(C)C)c1nc2c(C)cccc2s1	tim10-1 inh 56 | tim10-1 conf inactive
COc1ccc(NC(=S)N(Cc2ccc(N(C)C)cc2)Cc2ccco2)cc1	none
CC(C)(C)C(=O)N1CCN(c2nc3ccccc3o2)CC1	none
CC(=O)C1=C(C)N(Cc2ccccc2)C(=O)N[C@@H]1c1cccc(C(F)(F)F)c1	tim10-1 inh 41.5 | tim10-1 conf inactive
O=C(Cc1ccc(F)cc1)N/N=C/c1ccccn1	none
Nc1cccnc1Sc1cccc(Cl)c1	tim10-1 inh 41 | tim10-1 conf inactive
Cc1ccc(NC2=CC(=O)CC(C)(C)C2)cc1Cl	none
S=C(Nc1ccccc1)N1N=CCC1c1ccccc1 (stereo unspecified)	tim10-1 inh 46.1 | tim10-1 conf inactive
O=Cc1ccc2cccnc2n1	none
CCN(C(=O)CSc1n[nH]c(-c2cc(Cl)ccc2OC)n1)C1CCS(=O)(=O)C1 (stereo unspecified)	none (no result: CR mimetic SO)
Cc1nnn(C23CC4CC(CC(C(=O)NN)(C4)C2)C3)n1	none
S=C(Nc1ccccc1)Nc1nccs1	tim10-1 inh 42.5 | tim10-1 conf inactive
CC(C)(C)NC(=O)C(c1cccs1)N(Cc1ccc(F)cc1)C(=O)c1csnn1 (stereo unspecified)	tim10-1 inh 43 | tim10-1 conf inactive
COc1cc(/C=C2\SC(=S)N(Nc3ccccc3)C2=O)ccc1O	tim10-1 inh 51 | tim10-1 conf inactive
N/C(=N\OC(=O)c1cccc([N+](=O)[O-])c1)c1ccccn1	tim10-1 inh 41.6 | tim10-1 conf inactive
CCCc1c(C(=O)N/N=C/c2ccc(OCc3ccccc3)c(OC)c2)nnn1-c1nonc1N	none
COc1ccc(/C=C/c2cc(C(=O)O)c3ccccc3n2)cc1	none
COc1ccc(NC(=O)CSCC(=O)Nc2ccc(S(=O)(=O)N3CCCCC3)cc2)cc1	none
CC(C)(C)c1cc(CCC(=O)NNC(=S)NC(=O)c2ccccc2)cc(C(C)(C)C)c1O	tim10-1 inh 46 | tim10-1 conf 31
Cc1cccc2nc(COc3ccc(Cl)c4cccnc34)cn12	tim10-1 inh 40 | tim10-1 conf 36
CC1CCCC(C)N1/N=C/C=C/c1ccccc1[N+](=O)[O-] (stereo unspecified)	tim10-1 inh 41 | tim10-1 conf inactive
O=[N+]([O-])c1ccccc1/C=C/C=N/n1c(-c2ccccc2)n[nH]c1=S	tim10-1 inh 42 | tim10-1 conf 36
CCOc1ccc2nc(SCC(=O)NNC(=O)c3ccco3)c(C)cc2c1	none

Screening data deposited in PubChem BioAssay by several laboratories.
